Experimental data taken from PubChem BioAssay AID1466 (National Center for Advancing Translational Sciences (NCATS), 2008).
In all, about 200,000 compounds went through this assay and about 10 (0.005%) were called active. About 8% were inconclusive and are not listed. The call rests on the fitted dose curve; in most records, active means well fitted inhibition curve with a large enough effect; inconclusive means small, poorly fitted or top-dose-only effect, or effect the other way, or another doubt; inactive means no such curve, though single readings can be large or run the other way. Only a sample is shown.

biological target: Lysosomal alpha-glucosidase (Homo sapiens) (UniProt P10253); test: qHTS Assay for Inhibitors of Human alpha-Glucosidase as a Potential Chaperone Treatment of Pompe Disease; conditions: purified human GAA, 4-MU-alpha-glucoside fluorescence; series mostly up to 76.9 µM; activity change, negative = inhibition: at the top concentration;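 further: plate controls were uninhibited enzyme wells for no effect and no-enzyme background for full effect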
How it was run: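 Human enzyme at 4 nM with 400 uM 4-methylumbelliferyl-alpha-D-pyranoside, citrate/phosphate buffer pH 5.0, 0.005% Tween-20, 20 min at room temperature. Compounds up to 77 uM. 4-MU fluorescence (Ex 365/Em 440) read after NaOH/glycine stop; AC50 from Hill fit.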

Activity change, negative = inhibition, inactive:
CC12C(=O)N(c3ccccc3)C(=O)C1C(c1ccccc1)N1CCCN12 (centres undefined) -7.1% [at 15.4 µM], CSc1nc(C)nc(C2CC2)c1C#N -7.16%, COc1ccc(C)cc1NC(=O)CSc1nnc(CC(=O)Nc2ccccc2F)n1C -0.43%, C=CCc1ccc(OCC(O)CN2CCN(Cc3ccccc3)CC2)c(OC)c1 (centres undefined) -3.75%, O=C(c1ccc(-c2ccccc2)cc1)C1CCCN(C(=O)c2cncs2)C1 (centres undefined) -8.3%, Cc1c(CCC(=O)O)c(=O)oc2cc3occ(-c4ccccc4)c3cc12 4.78% [at 15.4 µM], Cc1n[nH]c(=O)n1-c1ccc(C(C)C)cc1 -9.22%, O=C(COC(=O)c1ccncc1)c1ccccc1 6.79%, O=C(Nc1ccc(S(=O)(=O)Nc2nccs2)cc1)c1cc(=O)[nH]c2ccccc12 -5.51% [at 15.4 µM], COC(=O)c1ccc(CN2CCN(CCCc3ccccc3)C(CCO)C2)cc1 (centres undefined) 1.82%, Cc1cc(CO)nn1-c1ccc([N+](=O)[O-])cc1 -4.3%, Cc1ccc2cc(CN(c3ccc(C)c(C)c3)S(C)(=O)=O)c(=O)[nH]c2c1 3.2%, O=C(Cc1ccccc1)N1CCN(S(=O)(=O)c2ccc([N+](=O)[O-])cc2)CC1 -1.15%, CC(=O)c1c(-c2ccccc2)c2ccccc2[nH]c1=O 13.2%, c1ccc(-c2cc(N3CCCCC3)c3ccccc3n2)cc1 -11.8%, FC(F)(F)c1ccnc(Oc2ccc(C3=NCCS3)cc2)c1 -3.74%, O=C(O)CC1=C(Nc2ccccc2)C(=O)N(c2ccccc2)C1c1ccc(Cl)cc1 (centres undefined) -3.27%, CC1CCCN(CC(O)COc2ccc3c(c2)OCO3)C1 (centres undefined) -13.5%, COc1ccc(/C=C/CN2CCN(Cc3ccc(C)cc3)C(CCO)C2)cc1 (centres undefined) 2.06%, COc1cc(C)c(Cl)cc1S(=O)(=O)n1ccnc1 2.25%, CCOC(=O)C1(CC2CCCCO2)CCN(Cc2nc(-c3cccs3)oc2C)CC1 (centres undefined) -4.24%, O=C(c1ccc(OC2CCN(Cc3ccccn3)CC2)cc1)N1CCCCCC1 2.29%, c1ccc(Cc2cc[n+](Cc3ccccc3)cc2)cc1 1.18%, Cc1nc(N)[nH]c(=O)c1Oc1cccc(C(F)(F)F)c1 0.998%, CC(C)Oc1ccc(CCc2nnc(SCC(=O)O)n2-c2ccccc2)cc1 -0.523%, O=C(NC1C2CC3CC(C2)CC1C3)c1ccc(N2CCNCC2)c([N+](=O)[O-])c1 (centres undefined) -3.61% [at 15.4 µM], CCN(CC)P(=O)(Nc1ccc(SC(F)F)cc1)c1ccc(N(C)C)cc1NC(=O)c1ccco1 (centres undefined) -15.2%, C=C(C)COc1ccc(-c2nc(N)ncc2-c2ccccc2OC)c(O)c1 -9.24%, CCN(CCn1cccn1)Cc1nc(-c2ccc(C(=O)OC)cc2)no1 -1.77%, O=C1Oc2ccccc2C(=O)/C1=C/c1ccccc1O 9.02%, Cc1ccc(S(=O)(=O)N2CCOCC2)cc1C(=O)OC1CCCCC1=O (centres undefined) -13.9%, N#CC1=C(N)Oc2c(ccc3cccnc23)C1c1ccncc1 (centres undefined) -8.01% [at 15.4 µM], COC(=O)c1sccc1NN1C(=O)c2ccccc2C1=O -1.37%, CCc1ccc(-n2c(SCc3cc(=O)n4cc(Br)ccc4n3)nc3[nH]ncc3c2=O)cc1 -9.36%, O=C(c1ccc(F)cc1)n1c(=S)nc2ccccn21 -7.36%, COc1ccc(CN2CCCC(C(=O)c3ccc(Cl)cc3)C2)cc1Cn1cncn1 (centres undefined) -8.23%, CS(=O)(=O)c1ccc2nnn(OCC(=O)Nc3cccc(C#N)c3)c2c1 -3.63%, CCOC(=O)c1ccc(NNC(C)=O)c([N+](=O)[O-])c1 9.25%, COc1ccc(OC)c(NC(=O)CN(Cc2ccc(Cl)cc2)S(C)(=O)=O)c1 -6.41%, O=C(N/N=C/c1ccccn1)c1cccnc1 -6.66% [at 15.4 µM], CCOC(=O)c1cnc2c(c(C)nn2CC)c1Cl 2.22%, CCc1nc(C)cn1S(=O)(=O)c1cc([N+](=O)[O-])ccc1Cl 3.68%, O=[N+]([O-])c1ccc(F)cc1Oc1nc(-c2cccnc2)nc2ccccc12 1.6%, COc1ccc(/C=C/C2=CC(C)(C)NC(=S)N2)c(OC)c1 -10.3%, COc1ccccc1C1CCN(C(=S)Nc2ccc(Br)cc2)CC1 -8.72% [at 15.4 µM], Cc1ccc(-c2nn(-c3cccc(F)c3)cc2CNCCc2ccncc2)o1 -3.04%, Brc1ccc2nc(N3CCCC3)sc2c1 -7.16%, COc1ccc(Cl)cc1N(CC(=O)N1CCCCC1)S(C)(=O)=O -2.73%, Cn1nc(C(F)(F)F)cc1-c1ccc(/C=C(\C#N)C(=O)c2cccc(C(F)(F)F)c2)s1 -13.5%, COc1ccc(C(=O)Nc2ccc(NC(=O)C(C)C)nc2)cc1 10.4%, CC1Cc2ccccc2N1C(=O)CSc1nnc(C2CC2)n1C (centres undefined) -3.65%, Cc1nnsc1C(=O)NCc1c(F)cccc1Cl -5.04%, Cc1cc(Cl)ccc1NNC(=O)c1snnc1C -0.766%, COc1cc(C)c(S(=O)(=O)N2CCOCC2)c(C)c1C 5.9%, COc1ccccc1/C=C/C=N/NC(=O)CN1CCN(Cc2ccccc2)CC1 -13.8%, Cc1ccc(NC(=O)CSc2nnc(CNC(=O)c3ccccc3F)o2)cc1 6.34%, COc1cccc(NCCC(=O)c2cccc([N+](=O)[O-])c2)c1 3.03%, CC(C)N(Cc1ccccc1)C(=O)COC(=O)c1cnccn1 2.14%, O=C1Nc2ccc([N+](=O)[O-])cc2C1=Nc1cccc(CO)c1 7.58%, COc1cc(/C=C2/C(=O)ON=C2C)ccc1OCc1cccc(F)c1 3.02%, CCCCS(=O)c1snnc1C (centres undefined) 7.98%, COc1ccc(-c2nc(N)sc2C2(O)C(=O)Nc3c(Br)cc(F)cc32)cc1OC (centres undefined) -1.75%, COc1ccccc1NC(=O)c1cc(Cl)nc2ccccc12 -0.703% [at 15.4 µM], Cc1c(C(=O)Nc2ccccc2)sc2nc3n(c(=O)c12)CCCCC3 -0.732%, Cc1noc(C)c1COc1ccc2ccc(=O)oc2c1 2.21%, O=C(CO/N=C/c1ccc(OC(F)F)cc1)NCc1ccc(F)cc1 -1.64%, COCc1cc(=O)[nH]c(-c2ccc(C(F)(F)F)cc2)n1 -0.699%, CC1CC(C)CN(C(=O)CSc2ccsc2[N+](=O)[O-])C1 (centres undefined) -9.98%, O=C(c1ccc(=O)oc1)N1CCC(C(O)(c2ccccc2)c2ccccc2)CC1 2.64%
